Screens from PubChem BioAssay.
ERb SRC1 inh: inhibitors of ERβ-SRC1 coactivator interaction, primary screen, biochemical, TR-FRET, ERβ LBD, SRC-1 peptide | Estrogen receptor beta (Homo sapiens), Q92731 | TR-FRET ER-beta LBD / SRC1-Cy5 peptide binding; receptor agonist-loaded with 1 µM estradiol | inhibition, % at 25.6 µM | 86,000 tested, 1.3% active | AID 633, 2007;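 active = compounds whose percent inhibition of the receptor-coactivator binding signal exceeds about 50% in the single-dose screen, limit read from the data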
ERa SRC1 inh: ERα–SRC-1 coactivator interaction inhibitors, primary screen, biochemical, TR-FRET, ERα LBD, estradiol-bound | Estrogen receptor (Homo sapiens), P03372 | TR-FRET ER-alpha LBD / SRC-1 peptide | inhibition, % at 25.6 µM | 86,000 tested, 1.7% active; in the data active = inhibition above about 50%
Target sequence (P03372 whole entry, looked up, the tested form may be a part): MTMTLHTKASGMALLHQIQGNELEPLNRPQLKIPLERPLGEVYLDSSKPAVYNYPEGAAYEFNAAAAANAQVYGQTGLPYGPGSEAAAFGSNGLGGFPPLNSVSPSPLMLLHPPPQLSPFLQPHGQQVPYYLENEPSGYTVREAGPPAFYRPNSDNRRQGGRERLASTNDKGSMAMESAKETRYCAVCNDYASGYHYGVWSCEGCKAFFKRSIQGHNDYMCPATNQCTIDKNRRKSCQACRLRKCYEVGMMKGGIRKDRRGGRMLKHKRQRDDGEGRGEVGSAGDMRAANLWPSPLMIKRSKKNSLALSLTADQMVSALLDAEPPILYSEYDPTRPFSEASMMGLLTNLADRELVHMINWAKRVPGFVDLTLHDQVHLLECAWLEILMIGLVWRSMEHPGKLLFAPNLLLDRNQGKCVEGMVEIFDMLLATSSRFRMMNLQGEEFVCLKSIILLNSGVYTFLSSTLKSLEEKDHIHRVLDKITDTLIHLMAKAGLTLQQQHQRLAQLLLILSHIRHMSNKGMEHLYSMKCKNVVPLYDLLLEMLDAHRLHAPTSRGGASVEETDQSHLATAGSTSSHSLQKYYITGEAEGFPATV
MT1-MMP txn act: MT1-MMP promoter reporter activation – cell-based, luciferase luminescence, primary screen; activation factor at 10 µM; HT1080 MT1-MMP promoter luciferase reporter, overnight; hits give high values; 86,000 tested, 0.16% active;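 active = activation factor of at least 2 for MT1-MMP transcription at 10 µM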
ERa SRC1 pot: enhancers of ERα–SRC-1 coactivator binding, primary screen, biochemical, TR-FRET, ERα LBD, low estradiol | TR-FRET ERalpha-LBD/SRC-Cy5 coactivator binding, 2 h; 100 = basal binding, no effect | coactivator binding (% of control), % at 25.6 µM | 86,000 tested, 1.3% active; in the data active = activity above about 200%;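 note: binding measured in presence of low estradiol as agonist stimulus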
MMP-13 inhibitor: human MMP13 inhibitors, primary screen, biochemical, FRET peptide cleavage; AID 570, 2006; Collagenase 3 (Homo sapiens), P45452; 65,000 tested, 0.07% active; inhibition, % at 4 µM; MMP-13 fTHP FRET cleavage, Mca fluorescence;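 active = inhibition above the mean of compound-free control plate wells plus 3 SD, cut at about 14% in these data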
Smad3 inh: Smad3/FoxH1 peptide binding inhibitors, primary screen, biochemical, TR-FRET. inhibition, % at 25 µM. TR-FRET Smad3/Dy647-FoxH1 peptide binding, europium anti-His. 88,000 tested, 0.29% active. Mothers against decapentaplegic homolog 3 (Homo sapiens), P84022;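 active = compounds that reduce the energy-transfer binding signal between the protein and its labelled peptide by more than half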
Each line names hits and unclear results; the compound was inactive in the other large screens; [ ] = dose if it differs, or a comment. Hits are enriched below; roughly 3.5% of the tested compounds scored in any of these assays.

COCCCNC(=O)CS(=O)(=O)Cc1nc(-c2ccccc2C)oc1C	none (no result: ERb SRC1 inh, ERa SRC1 inh, ERa SRC1 pot, Smad3 inh)
Cc1c(C(=O)OCc2ccccc2)[nH]c2c1C(=O)CC(c1ccco1)C2 (centres undefined)	ERb SRC1 inh 56, ERa SRC1 inh 55
O=C(CSc1nnc(-c2ccco2)c(-c2ccco2)n1)Nc1ccccc1	ERb SRC1 inh 86.2[fluorescence artefact?], ERa SRC1 inh 84.2[fluorescence artefact?] (no result: MT1-MMP txn act)
Cc1ccc(NC(=O)CSc2nc3ccccc3c3nc(CCc4c(C)n[nH]c4C)nn23)cc1F	ERa SRC1 inh 54[fluorescence artefact?] (no result: MMP-13 inhibitor)
O=C(COC(=O)c1cc(-c2ccc(Cl)s2)nc2ccccc12)NCc1ccco1	none (no result: MMP-13 inhibitor)
O=C(Cc1ccc(Cl)cc1)Nc1ccc(-c2nnc(-c3ccco3)o2)cc1	ERa SRC1 inh 68[fluorescence artefact?]
Cc1ccc(-c2cccc(NC(=O)C3C(C(=O)O)[C@@H]4C=C[C@H]3C4)c2)o1 (some centres undefined)	none
COc1ccc(OCC(=O)Nc2cc(-c3nn(C)c(=O)c4ccccc34)ccc2OC)cc1	ERa SRC1 pot 677[fluorescence artefact?] (no result: MMP-13 inhibitor)
Cc1nc(SCC(=O)NCc2ccco2)c2c(C)c(C)sc2n1	none
Cc1oc(-c2ccc(F)cc2)cc1-c1nn2c(-c3ccco3)nnc2s1	ERb SRC1 inh 51[fluorescence artefact?], ERa SRC1 inh 82[fluorescence artefact?]
CCCC(=O)c1cc(F)c(N2CCOCC2)cc1C	none
C/C(Nc1ccccc1)=C(/C#N)C(N)=O	Smad3 inh 95.6[fluorescence artefact?] (no result: MT1-MMP txn act, MMP-13 inhibitor)
CCOc1ccc2nc3c(cc2c1)CN(CCOC)C(=NCCOC)S3	ERa SRC1 pot 483[fluorescence artefact?] (no result: MMP-13 inhibitor)
c1ccc(CCCNc2nnnc3ccccc23)cc1	none (no result: ERb SRC1 inh, ERa SRC1 inh, MT1-MMP txn act, ERa SRC1 pot, MMP-13 inhibitor)
Cc1cccc(NC(=O)CN2C(=O)COc3ccc(Cl)cc32)c1	none
Cc1ccc(-c2nnc(SCC(=O)Nc3ccc4c(c3)oc3ccccc34)n2C)c(Cl)c1	none (no result: MMP-13 inhibitor)
CCCOC(=O)c1sc2nc3c(cc2c1N)C(=O)CCC3	none
O=C(NCc1ccc2c(c1)OCO2)c1cc2ncc(Br)cn2n1	ERb SRC1 inh 78[fluorescence artefact?], ERa SRC1 inh 80[fluorescence artefact?]
CC(C)(C)c1cc(CN(CCO)CCO)cc(C(C)(C)C)c1O	none
COc1cc2[nH]c(=O)n(CCC(=O)N3CCN(c4cccc(C)c4C)CC3)c(=O)c2cc1OC	ERa SRC1 inh 53.3[fluorescence artefact?]
Cc1ccc(Nc2nc(N)nc(CSc3nnnn3-c3ccccc3)n2)cc1	ERa SRC1 inh 62[fluorescence artefact?], ERa SRC1 pot 219[fluorescence artefact?]
CCCCCCc1nc2c(=O)[nH]c3ccccc3c2o1	ERa SRC1 pot 248.9[fluorescence artefact?]
CCOC(=O)C1=C(C)OC(N)=C(C#N)C1c1cc2cc(C)ccc2nc1N1CCCCC1 (centres undefined)	ERa SRC1 pot 318.1[fluorescence artefact?] (no result: MMP-13 inhibitor)
Nc1c(C(=O)NCc2ccccc2)nnn1Cc1ccc(F)cc1	none
Cc1cc(C(c2ccc(C)o2)c2ccc(C)o2)c(O)c([N+](=O)[O-])c1	none (no result: MMP-13 inhibitor)
CCC(=O)Nc1ccc(S(=O)(=O)Nc2cccnc2)cc1	ERb SRC1 inh 77.5[fluorescence artefact?]
O=C(NCc1ccco1)c1cc2cc3ccc(Cl)cc3nc2o1	ERb SRC1 inh 56, ERa SRC1 inh 67
O=C1c2ccccc2-c2onc3c(Oc4ccccc4)cc(O)c1c23	ERb SRC1 inh 71[fluorescence artefact?], ERa SRC1 inh 74[fluorescence artefact?] (no result: MMP-13 inhibitor)
CCOC(=O)c1c(C)oc2ccc(NS(=O)(=O)c3ccc4c5c(cccc35)C(=O)N4)cc12	ERb SRC1 inh 65.2[fluorescence artefact?], ERa SRC1 inh 66.6[fluorescence artefact?]
Cc1ccc(-c2nn(C)c(=O)c3ccccc23)cc1CNC(=O)Cn1nc(-c2ccccc2)c2ccccc2c1=O	ERa SRC1 inh 68[fluorescence artefact?] (no result: MMP-13 inhibitor)
Cc1cc(NC(=O)CSc2nnc(-c3ccc4c(c3)OCCO4)o2)no1	ERa SRC1 pot 326.8[fluorescence artefact?]
CC(Oc1ccc(Cl)cc1Cl)c1nc(-c2ccc(NC(=O)c3cccnc3)cc2)no1 (centres undefined)	none
COc1ccc(CCNC(=O)c2nonc2N)cc1OC	none
N#Cc1c(N)oc(-c2ccccc2)c1-c1ccccc1	none
CCCCNC(=O)CSc1nc2ccccc2c(=O)n1Cc1ccc2c(c1)OCO2	none (no result: MMP-13 inhibitor)
